# Test results reported in article PMC7862700, “An all-to-all approach to the identification of sequence-specific readers for epigenetic DNA modifications on cytosine”.
# Experiments:
# Test in all cases: DAPPL (digital affinity profiling via proximity ligation, sequencing); 10 mM Tris-HCl pH 7.5, 50 mM NaCl, 1 mM DTT, 4% glycerol, room temperature, 30 min; GST-TFs on glutathione beads, 16-mer random dsDNA library, 0.1% formaldehyde crosslink after washing; high values mean tight binding
# SPI1 = SPI1 (Homo sapiens, UniProt P17947 1-270); settings: protein: recombinant; tags: N-terminal GST; dsDNA, one strand shown
# Procedure, shortened: (§1)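 Sequencing on an Illumina NextSeq500 followed washing, crosslinking with 0.1% formaldehyde, proximity ligation (BsaI/T4 ligase, 1 h, 37 °C) and PCR amplification of pools that had been incubated for 30 min at room temperature with 200 nmole of a random double-stranded 16-mer DNA library in Tris/NaCl/DTT/glycerol buffer. Each pool held DNA-barcoded human transcription factors, expressed in yeast as GST fusions and captured on glutathione beads, plus a tag-only sample. Binding signal is a hexamer's read frequency for a factor divided by its frequency in the tag-only sample.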
# HSF1 = HSF1 (Homo sapiens, UniProt Q00613 1-529); settings: protein: recombinant; tags: N-terminal GST; chain copies: 3; dsDNA, one strand shown
# Procedure, shortened: as §1
# ELF5 = molecular target: T1, ELF5 (Homo sapiens, UniProt Q9UKW6-2 1-255); settings: protein: recombinant; tags: N-terminal GST; dsDNA, one strand shown
# T1 sequence: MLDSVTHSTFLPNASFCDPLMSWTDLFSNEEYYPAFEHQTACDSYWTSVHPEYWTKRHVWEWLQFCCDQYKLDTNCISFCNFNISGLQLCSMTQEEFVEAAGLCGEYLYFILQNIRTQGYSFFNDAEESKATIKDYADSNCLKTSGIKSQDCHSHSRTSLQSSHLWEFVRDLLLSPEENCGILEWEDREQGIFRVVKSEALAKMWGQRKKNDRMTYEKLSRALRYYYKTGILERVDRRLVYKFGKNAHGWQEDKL
# Procedure, shortened: as §1
# FEV = molecular target: T2, FEV (Homo sapiens, UniProt Q99581 1-238); settings: protein: recombinant; tags: N-terminal GST; dsDNA, one strand shown
# T2 sequence: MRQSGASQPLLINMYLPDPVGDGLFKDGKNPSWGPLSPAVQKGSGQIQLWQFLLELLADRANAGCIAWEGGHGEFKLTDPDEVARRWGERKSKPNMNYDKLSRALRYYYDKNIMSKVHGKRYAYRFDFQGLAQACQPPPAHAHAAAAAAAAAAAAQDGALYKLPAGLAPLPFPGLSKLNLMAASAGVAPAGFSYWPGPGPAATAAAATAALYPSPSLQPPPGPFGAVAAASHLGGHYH
# Procedure, shortened: as §1
# ETV2 = molecular target: T3, ETV2 (Homo sapiens, UniProt O00321 1-342); settings: protein: recombinant; tags: N-terminal GST; dsDNA, one strand shown
# T3 sequence: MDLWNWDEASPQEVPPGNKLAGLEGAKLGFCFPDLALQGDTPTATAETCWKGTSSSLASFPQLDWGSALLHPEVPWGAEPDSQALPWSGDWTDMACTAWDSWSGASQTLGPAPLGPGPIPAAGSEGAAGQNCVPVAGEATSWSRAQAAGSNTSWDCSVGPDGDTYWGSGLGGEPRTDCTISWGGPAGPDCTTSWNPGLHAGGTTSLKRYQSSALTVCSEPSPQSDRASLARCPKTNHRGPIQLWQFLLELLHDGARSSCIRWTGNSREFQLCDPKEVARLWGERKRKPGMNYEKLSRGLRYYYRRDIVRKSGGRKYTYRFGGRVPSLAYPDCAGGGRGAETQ
# Procedure, shortened: as §1
# CRX = CRX (Homo sapiens, UniProt O43186 1-299); settings: protein: recombinant; tags: N-terminal GST; dsDNA, one strand shown
# Procedure, shortened: as §1
# Sequence of HSF1 (Q00613 whole entry): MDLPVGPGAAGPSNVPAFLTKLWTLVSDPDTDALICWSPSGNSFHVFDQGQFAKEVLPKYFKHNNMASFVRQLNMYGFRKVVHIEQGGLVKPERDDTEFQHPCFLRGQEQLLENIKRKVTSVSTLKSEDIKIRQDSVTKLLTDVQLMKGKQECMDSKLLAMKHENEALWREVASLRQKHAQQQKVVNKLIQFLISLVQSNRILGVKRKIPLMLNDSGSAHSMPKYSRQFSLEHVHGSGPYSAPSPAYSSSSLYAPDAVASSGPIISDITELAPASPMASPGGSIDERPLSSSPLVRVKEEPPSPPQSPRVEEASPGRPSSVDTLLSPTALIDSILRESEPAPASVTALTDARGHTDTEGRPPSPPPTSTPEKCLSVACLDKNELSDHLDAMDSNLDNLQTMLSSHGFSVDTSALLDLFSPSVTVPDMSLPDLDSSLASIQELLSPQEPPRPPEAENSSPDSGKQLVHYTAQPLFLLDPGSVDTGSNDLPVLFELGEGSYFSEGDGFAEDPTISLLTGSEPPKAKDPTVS
# Sequence of CRX (O43186 whole entry): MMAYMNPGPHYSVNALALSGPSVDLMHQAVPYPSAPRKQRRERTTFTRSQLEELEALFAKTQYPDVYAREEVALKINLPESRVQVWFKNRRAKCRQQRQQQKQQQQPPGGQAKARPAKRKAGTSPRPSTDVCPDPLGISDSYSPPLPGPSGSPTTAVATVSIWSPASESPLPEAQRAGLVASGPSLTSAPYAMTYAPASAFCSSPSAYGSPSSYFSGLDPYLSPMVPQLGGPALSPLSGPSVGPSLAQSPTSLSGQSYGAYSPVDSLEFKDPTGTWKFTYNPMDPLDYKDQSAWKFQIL
sequence,measurement,setting,value
AGTAAA,binding signal,SPI1,"1.22 fold enrichment (6-mer frequency, TF over GST control)"
same,binding signal,HSF1,"1.09 fold enrichment (6-mer frequency, TF over GST control)"
same,binding signal,ELF5,"1.06 fold enrichment (6-mer frequency, TF over GST control)"
TGGGTG,binding signal,SPI1,"1 fold enrichment (6-mer frequency, TF over GST control)"
same,binding signal,ELF5,"1.04 fold enrichment (6-mer frequency, TF over GST control)"
TGGAAC,binding signal,FEV,"1.02 fold enrichment (6-mer frequency, TF over GST control)"
same,binding signal,HSF1,"1.86 fold enrichment (6-mer frequency, TF over GST control)"
ACACGG,binding signal,ELF5,"1.15 fold enrichment (6-mer frequency, TF over GST control)"
GTACGA,binding signal,SPI1,"1.05 fold enrichment (6-mer frequency, TF over GST control)"
same,binding signal,FEV,"1.01 fold enrichment (6-mer frequency, TF over GST control)"
same,binding signal,ETV2,"1.07 fold enrichment (6-mer frequency, TF over GST control)"
same,binding signal,ELF5,"1.03 fold enrichment (6-mer frequency, TF over GST control)"
TGGAAG,binding signal,SPI1,"1.08 fold enrichment (6-mer frequency, TF over GST control)"
same,binding signal,HSF1,"1.56 fold enrichment (6-mer frequency, TF over GST control)"
same,binding signal,ELF5,"1.07 fold enrichment (6-mer frequency, TF over GST control)"
AGCTCG,binding signal,FEV,"1.03 fold enrichment (6-mer frequency, TF over GST control)"
same,binding signal,HSF1,"1.02 fold enrichment (6-mer frequency, TF over GST control)"
same,binding signal,ETV2,"1 fold enrichment (6-mer frequency, TF over GST control)"
CAGCCC,binding signal,SPI1,"1.03 fold enrichment (6-mer frequency, TF over GST control)"
same,binding signal,FEV,"1.13 fold enrichment (6-mer frequency, TF over GST control)"
same,binding signal,ETV2,"1.27 fold enrichment (6-mer frequency, TF over GST control)"
same,binding signal,ELF5,"1.01 fold enrichment (6-mer frequency, TF over GST control)"
CATAAG,binding signal,HSF1,"1.13 fold enrichment (6-mer frequency, TF over GST control)"
same,binding signal,CRX,"1.42 fold enrichment (6-mer frequency, TF over GST control)"
AGTCCC,binding signal,SPI1,"1.26 fold enrichment (6-mer frequency, TF over GST control)"
same,binding signal,FEV,"1.09 fold enrichment (6-mer frequency, TF over GST control)"
same,binding signal,ELF5,"1.06 fold enrichment (6-mer frequency, TF over GST control)"
GCTAGA,binding signal,HSF1,"1.96 fold enrichment (6-mer frequency, TF over GST control)"
same,binding signal,CRX,"1.15 fold enrichment (6-mer frequency, TF over GST control)"
CACAGC,binding signal,FEV,"1.03 fold enrichment (6-mer frequency, TF over GST control)"
same,binding signal,ETV2,"1.05 fold enrichment (6-mer frequency, TF over GST control)"
AGCCAC,binding signal,SPI1,"1.03 fold enrichment (6-mer frequency, TF over GST control)"
same,binding signal,FEV,"1.04 fold enrichment (6-mer frequency, TF over GST control)"
same,binding signal,ETV2,"1.07 fold enrichment (6-mer frequency, TF over GST control)"
ACGCTC,binding signal,ETV2,"1.02 fold enrichment (6-mer frequency, TF over GST control)"
GGGGCT,binding signal,CRX,"1.11 fold enrichment (6-mer frequency, TF over GST control)"
GTACTG,binding signal,SPI1,"1.04 fold enrichment (6-mer frequency, TF over GST control)"
GAACTG,binding signal,SPI1,"1.2 fold enrichment (6-mer frequency, TF over GST control)"
same,binding signal,ETV2,"1.02 fold enrichment (6-mer frequency, TF over GST control)"
same,binding signal,ELF5,"1.01 fold enrichment (6-mer frequency, TF over GST control)"
CAAACA,binding signal,SPI1,"1.14 fold enrichment (6-mer frequency, TF over GST control)"
same,binding signal,FEV,"1.1 fold enrichment (6-mer frequency, TF over GST control)"
same,binding signal,ETV2,"1.13 fold enrichment (6-mer frequency, TF over GST control)"
same,binding signal,ELF5,"1.11 fold enrichment (6-mer frequency, TF over GST control)"
AGTGCA,binding signal,SPI1,"1.47 fold enrichment (6-mer frequency, TF over GST control)"
same,binding signal,FEV,"1.15 fold enrichment (6-mer frequency, TF over GST control)"
same,binding signal,ETV2,"1.04 fold enrichment (6-mer frequency, TF over GST control)"
same,binding signal,ELF5,"1.1 fold enrichment (6-mer frequency, TF over GST control)"
GCAATC,binding signal,SPI1,"1.02 fold enrichment (6-mer frequency, TF over GST control)"
same,binding signal,FEV,"1.05 fold enrichment (6-mer frequency, TF over GST control)"
same,binding signal,HSF1,"1.01 fold enrichment (6-mer frequency, TF over GST control)"
same,binding signal,ETV2,"1.05 fold enrichment (6-mer frequency, TF over GST control)"
same,binding signal,CRX,"1 fold enrichment (6-mer frequency, TF over GST control)"
GGGAAA,binding signal,SPI1,"1.05 fold enrichment (6-mer frequency, TF over GST control)"
same,binding signal,HSF1,"1.15 fold enrichment (6-mer frequency, TF over GST control)"
same,binding signal,ELF5,"1.42 fold enrichment (6-mer frequency, TF over GST control)"
GTTACC,binding signal,SPI1,"1.12 fold enrichment (6-mer frequency, TF over GST control)"
same,binding signal,FEV,"1.07 fold enrichment (6-mer frequency, TF over GST control)"
same,binding signal,ELF5,"1.11 fold enrichment (6-mer frequency, TF over GST control)"
CAATGT,binding signal,FEV,"1 fold enrichment (6-mer frequency, TF over GST control)"
GCGAAA,binding signal,SPI1,"1.02 fold enrichment (6-mer frequency, TF over GST control)"
same,binding signal,HSF1,"1.26 fold enrichment (6-mer frequency, TF over GST control)"
GCAGCT,binding signal,SPI1,"1 fold enrichment (6-mer frequency, TF over GST control)"
same,binding signal,FEV,"1.09 fold enrichment (6-mer frequency, TF over GST control)"
same,binding signal,ETV2,"1.06 fold enrichment (6-mer frequency, TF over GST control)"
same,binding signal,CRX,"1 fold enrichment (6-mer frequency, TF over GST control)"
GTCTAT,binding signal,SPI1,"1.03 fold enrichment (6-mer frequency, TF over GST control)"
same,binding signal,ETV2,"1 fold enrichment (6-mer frequency, TF over GST control)"
same,binding signal,ELF5,"1.08 fold enrichment (6-mer frequency, TF over GST control)"
TCGAAC,binding signal,HSF1,"2 fold enrichment (6-mer frequency, TF over GST control)"
same,binding signal,ETV2,"1.03 fold enrichment (6-mer frequency, TF over GST control)"
same,binding signal,CRX,"1.07 fold enrichment (6-mer frequency, TF over GST control)"
same,binding signal,ELF5,"1.04 fold enrichment (6-mer frequency, TF over GST control)"
GAAGCC,binding signal,FEV,"1.05 fold enrichment (6-mer frequency, TF over GST control)"
same,binding signal,ETV2,"1.04 fold enrichment (6-mer frequency, TF over GST control)"
same,binding signal,ELF5,"1.07 fold enrichment (6-mer frequency, TF over GST control)"
CGCGCG,binding signal,ETV2,"1.05 fold enrichment (6-mer frequency, TF over GST control)"
ACTCAG,binding signal,FEV,"1.02 fold enrichment (6-mer frequency, TF over GST control)"
same,binding signal,ETV2,"1.09 fold enrichment (6-mer frequency, TF over GST control)"
GCCCCG,binding signal,SPI1,"1.08 fold enrichment (6-mer frequency, TF over GST control)"
same,binding signal,FEV,"1.12 fold enrichment (6-mer frequency, TF over GST control)"
same,binding signal,ETV2,"1.06 fold enrichment (6-mer frequency, TF over GST control)"
GAAACC,binding signal,FEV,"1.08 fold enrichment (6-mer frequency, TF over GST control)"
same,binding signal,ETV2,"1.06 fold enrichment (6-mer frequency, TF over GST control)"
same,binding signal,ELF5,"1.03 fold enrichment (6-mer frequency, TF over GST control)"
AACGCA,binding signal,SPI1,"1.06 fold enrichment (6-mer frequency, TF over GST control)"
same,binding signal,FEV,"1.11 fold enrichment (6-mer frequency, TF over GST control)"
same,binding signal,ETV2,"1.1 fold enrichment (6-mer frequency, TF over GST control)"
same,binding signal,ELF5,"1.04 fold enrichment (6-mer frequency, TF over GST control)"
CATAGT,binding signal,ELF5,"1 fold enrichment (6-mer frequency, TF over GST control)"
AAACAG,binding signal,SPI1,"1.13 fold enrichment (6-mer frequency, TF over GST control)"
same,binding signal,ELF5,"1.03 fold enrichment (6-mer frequency, TF over GST control)"
TGGTCG,binding signal,ETV2,"1.08 fold enrichment (6-mer frequency, TF over GST control)"
